Only some compounds are listed: those with a hit (about 3.5% of all), similar ones and a draw of the others.
GPR151 ag: activators of human GPR151, primary screen, cell-based, PathHunter beta-arrestin, luminescence; G-protein coupled receptor 151 (Homo sapiens), Q8TDV0; PathHunter beta-arrestin GPR151 cells; activation, % at 11.2 µM; hit rate 1% among 650,000; in the data active = activation above about 4.9%;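 also: 0% = median of compound wells and 100% = cells with positive control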
TEAD-YAP block: TEAD-YAP interaction inhibition, primary screen, TEAD-YAP interaction inhibitor project, luminescence, HEK-TIYL cells | TEAD-Gal4/YAP UAS-luciferase luminescence | inhibition, % at 9.12 µM | hit rate 1.4% among 640,000 | AID 1259422, 2018; in the data active = inhibition above about 32%;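 also: 0% = median of test compound wells and 100% = reference inhibitor wells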
FBW7 activator: FBW7 E3 ligase activators, primary screen, biochemical, AlphaScreen, human; AlphaScreen FBW7–phospho-cyclin E peptide binding, activator screen; normalized activity (activation), % at 26.1 µM; F-box/WD repeat-containing protein 7 (Homo sapiens), Q969H0; AID 1259310, 2017; hit rate 0.13% among 650,000; in the data active = normalized activity above about 1.9%;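 also: purified mutant Fbw7 with reduced substrate affinity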
MITF primary: MITF inhibitors, primary screen, biochemical, AlphaScreen, human; Microphthalmia-associated transcription factor (Homo sapiens), O75030; AlphaScreen MITF homodimerization, bead proximity signal; inhibition, % at 2.6 µM; hit rate 0.91% among 650,000; AID 1259374, 2018; in the data active = inhibition above about 50%;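 also: 0% = vehicle wells with protein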
GPR151 confirm: GPR151 activators, triplicate retest, confirmation, cell-based, PathHunter beta-arrestin, luminescence. shares compounds with GPR151 ag. 6,700 tested, under 10 active. activation, % at 11.2 µM. GPR151 PathHunter beta-arrestin cells, 90 min; % of EA-reagent control over plate median;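 active = mean percent activation across replicates above the confirmation screen cutoff of 4.91%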
GPR119 ag: GPR119 activators in beta-arrestin cells, counter-screen for GPR151 activator project, cell-based, PathHunter beta-arrestin, luminescence, triplicate. activation, % at 11.2 µM. AID 1508611, 2020. shares compounds with GPR151 ag. 90 min; 0 = compound-well median, 100 = enzyme-acceptor control. hit rate 0.3% among 6,700;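 active = mean percent activation in the counterscreen above 29.09%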;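 also: counterscreen on off-target GPR119 to flag nonselective hits from the GPR151 activator screen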
Target sequence (Q8TDV5 whole entry, looked up): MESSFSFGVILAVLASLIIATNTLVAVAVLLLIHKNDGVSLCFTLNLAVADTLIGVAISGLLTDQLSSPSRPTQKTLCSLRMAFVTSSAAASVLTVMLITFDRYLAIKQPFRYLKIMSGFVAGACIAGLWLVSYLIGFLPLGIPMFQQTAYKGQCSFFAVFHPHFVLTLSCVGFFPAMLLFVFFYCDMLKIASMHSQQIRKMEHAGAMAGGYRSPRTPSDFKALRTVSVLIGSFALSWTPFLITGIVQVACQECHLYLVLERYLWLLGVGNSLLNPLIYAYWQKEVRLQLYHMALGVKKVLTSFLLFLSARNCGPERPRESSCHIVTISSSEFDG
Starred values were filed as active, the others as inactive; · = no result given; ! = not confirmed by another sample.

SMILES | GPR151 ag | TEAD-YAP block | FBW7 activator | MITF primary | GPR151 confirm | GPR119 ag
CN(C)c1ncnc2c1C(c1ccc([N+](=O)[O-])cc1)c1c(ncnc1N(C)C)O2 | 6.2* | -7.2 | 0.1 | 8.3 | 0.4 | -6.2
COC(=O)c1ccccc1NS(=O)(=O)Cc1ccccc1 | -0.2 | 6.0 | 0.2 | 4.8 | · | ·
O=c1[nH]nc(Br)c(=O)[nH]1 | 0.2 | 4.7 | 0.1 | -13.7 | · | ·
COc1ccc(-c2cc(C(F)(F)F)nc(NCC3CCCO3)n2)cc1 (centres undefined) | -0.5 | -3.0 | 0.1 | -4.2 | · | ·
COc1ccccc1C1C2=C(CC(C)(C)CC2=O)Nc2[nH]c(=O)[nH]c(=O)c21 (centres undefined) | 0.3 | 1.9 | 0.5 | 21.4 | · | ·
Brc1ccc(SCCc2ccncc2)cc1 | 12.3* | 2.0 | 0.6 | 21.6 | -1.2 | -13.7
O=C(NC1(C(F)(F)F)NC(=O)N(c2ccc(F)cc2)C1=O)c1ccncc1 (centres undefined) | 12.8* | 4.6 | 0.2 | -1.9 | 0.6 | 7.0
N#Cc1ccc(C(=O)Nc2ccccc2OC(F)F)c(F)c1 | -1.7 | 6.0 | -0.2 | -17.1 | · | ·
COc1cccc(C(=O)/C=C/c2ccccc2OC)c1 | 7.1* | -16.6 | 0.1 | 16.1 | 1.5 | 5.4
COc1ccc(-c2noc(CC(=O)Nc3cc(C)on3)n2)cc1 | 0.5 | 2.4 | -0.1 | 9.2 | · | ·
CC1=NN(C(=O)c2ccc(OC(C)C)cc2)C(O)(C(F)(F)F)C1 (centres undefined) | -1.2 | -3.7 | 0.0 | -18.5 | · | ·
Cc1[nH]c2ccccc2c1C(=O)CSc1nc(N)cc(=O)[nH]1 | 5.8* | 9.6 | 0.0 | 5.8 | 0.0 | 7.1
CSC1=NSC2=NC(=O)/C(=C\c3ccc([N+](=O)[O-])cc3)C(=N)N12 | 10.5* | -42.6 | -0.3 | 4.7 | 1.8 | 1.1
Cc1cc(NC(=O)C(=O)NC(C)C)ccc1Br | 6.4* | -60.0 | 0.1 | 20.6 | -0.9 | -7.6
c1ccc2c(c1)CCN(c1nc(NCCN3CCOCC3)c3ncn(-c4ccsc4)c3n1)C2 | 0.5 | -0.8 | 0.1 | 10.4 | · | ·
CC1=CC(C)(C)N(S(=O)(=O)c2ccc(C)cc2)c2ccc(Cl)cc21 | -0.1 | 27.3 | 0.0 | -5.7 | · | ·
CCc1ccccc1NC(=S)N(CCCN1CCCCCC1)Cc1ccco1 | 1.8 | -4.4 | -0.1 | -13.3 | · | ·
Cc1cccc2c1N(C)/C(=C/c1cccc[n+]1C)C=C2 | 1.8 | 9.3 | 0.0 | -2.7 | · | ·
CN(C)c1cccc(Nc2nc(Nc3ccc4c(c3)OCO4)c3ncn(-c4ccsc4)c3n2)c1 | 5.0* | -34.5 | 0.0 | 6.6 | -0.9 | -12.9
O=c1ccc(=O)n(-c2ccc(F)cc2Br)[nH]1 | -1.1 | 7.8 | 0.1 | 3.6 | · | ·
O=C1NC(=S)/C(=C\c2ccccc2F)S1 | 7.2* | -0.6 | -0.1 | 9.4 | 0.1 | 23.0
CC1=CC(=O)C=C(C)C1=NOC(=O)c1ccc([N+](=O)[O-])cc1 | -1.7 | 5.2 | 0.5 | 7.7 | · | ·
Cc1cc(Cl)ccc1OC(C)C(=O)NCc1ccco1 (centres undefined) | 6.9* | 4.2 | -0.1 | 12.5 | 1.4 | 16.1
c1ccc2c(OCCCN3CCNCC3)cccc2c1 | 0.0 | 4.6 | -0.4 | 37.7 | · | ·
O=c1c2ccccc2ncn1Cc1ccccc1Cn1cnc2ccccc2c1=O | 0.0 | 6.4 | 0.0 | 12.2 | · | ·
SMILES | GPR151 ag | TEAD-YAP block | FBW7 activator | MITF primary | GPR151 confirm | GPR119 ag
CC(=O)C1=C(C)NC(SCC=C(C)C)=C(C#N)C1C1C=CC(Cl)C=C1 (centres undefined) | 5.4* | -2.8 | 0.2 | -6.8 | 1.1 | -13.3
c1ccc(Cc2ccc(Oc3ncnc4sc(-c5ccccc5)cc34)cc2)cc1 | 1.9 | 5.9 | 0.0 | 9.3 | · | ·
COC(=O)c1ccccc1NC(=O)c1ccc(Cl)c(Cl)c1 | 5.1* | 12.1 | 0.0 | -4.3 | 0.1 | -4.2
CC1CN(C(=O)CCC(=O)N2CCOCC2)c2ccccc2O1 (centres undefined) | 8.3* | 7.8 | 0.2 | 3.5 | -0.6 | -18.7
COc1ccc(N2C(=O)CS(=O)(=O)CC2=O)cc1 | 0.4 | 10.1 | -0.1 | 6.5 | · | ·
COC(=O)c1ccccc1NC(=O)CCSCCC(=O)Nc1ccccc1C(=O)OC | 6.3* | 0.6 | 0.2 | -4.1 | -0.7 | -7.0
CC(C)C(=O)N(CC(=O)Nc1sc2c(c1C(N)=O)CCCC2)Cc1ccccc1 | 7.1* | 5.6 | -0.1 | -1.9 | 0.3 | 7.2
O=C(NCCOc1ccccc1)c1cncc(Nc2cccnc2)c1 | 0.0 | -10.0 | 0.1 | 27.4 | · | ·
CCOc1ccccc1N(C)C(=O)Cc1c(C(=O)O)[nH]c2ccccc12 | 0.7 | 8.8 | -0.1 | -4.4 | · | ·
CC1(C(=O)NNC(=O)Nc2cccc([N+](=O)[O-])c2)CC1(Cl)Cl (centres undefined) | 6.4* | 0.6 | 0.2 | 7.4 | -0.4 | -0.5
CCOc1ccc(NC(=O)CSc2nnc(-c3cccs3)n2CC)cc1 | 1.5 | 14.8 | 0.1 | 10.9 | · | ·
NC(=O)C1CCN(C(=O)CSCc2c(Cl)cccc2Cl)CC1 | 6.1* | 1.6 | -0.2 | -11.0 | 0.3 | -3.1
Cc1ccccc1CN1CCN(Cc2cccc(OCCO)c2)CC1CCO (centres undefined) | 5.9* | 5.5 | 0.1 | 9.4 | 0.1 | 0.8
O=C(Cn1cc([N+](=O)[O-])cn1)n1cccn1 | 5.5* | -4.1 | 0.0 | -5.6 | -1.4 | -11.3
OCCC1CCCCN1c1ccnc2c(-c3ccoc3)cnn12 (centres undefined) | 0.9 | -9.4 | 0.4 | -3.1 | · | ·
Cc1ccc(C)c(OCCN2CCNCC2)c1 | 9.0* | 5.8 | 0.1 | 35.3 | 0.4 | 1.6
O=C(c1ccco1)N1CCN(C(=S)NCC2CCCO2)CC1 (centres undefined) | 6.4* | 9.4 | 0.2 | -9.8 | 0.0 | -2.0
CCN(CC)C(=O)C1CCCN(c2nc(NCc3nc4ccccc4[nH]3)c3ncn(C(C)C)c3n2)C1 (centres undefined) | 1.0 | 30.1 | -0.1 | -1.6 | · | ·
CCOC(=O)c1cnc2cc(C)nn2c1N | 9.4* | -6.9 | 0.0 | 7.3 | -0.3 | 2.5
COc1cc(C2CC(=O)Nc3cc(C)c(C)cc32)cc(OC)c1OC (centres undefined) | 12.7* | 48.7* | 0.3 | 7.3 | 0.9 | 11.7
CCOC(=O)C1(Cc2ccccc2)CCN(Cc2cnc[nH]2)CC1 | -0.4 | -25.3 | 0.0 | -7.7 | · | ·
CCOc1ccccc1NS(=O)(=O)c1ccc(OC)c(Cl)c1 | 5.5* | 1.7 | -0.1 | -5.1 | -0.7 | -4.5
CCOc1ccc(C(=O)CCNCCC(=O)O)cc1 | -0.3 | 1.3 | 0.1 | 6.3 | · | ·
CCc1nn2c(C3CCNCC3)ccnc2c1-c1cccs1 | -0.3 | 11.0 | 0.1 | 15.6 | · | ·
